According to PubChem BioAssay (NCATS):
Where “and” joins values, the source holds several entries; their conditions need not be identical. Equal entries are not always repeated. Results filed as inconclusive are left out. Calls of active or inactive are those of the source. Calls come from the whole dose curve; as a rule, active = well fitted curve in the direction sought with a large enough effect; inconclusive = small, poorly fitted or top-dose-only effect, or another doubt; inactive = no such curve, though single readings can be large; an effect the other way counts as inactive or inconclusive.

How the values were obtained:
CRL-7250 = normal cell line; experiment: Cytotoxic Profiling of Annotated Libraries Using Quantitative High-Throughput Screening (AID 1296008); settings: Five cell lines viability, CellTiter-Glo ATP luminescence, 48-72 h; max response: stronger effect = lower value; note: nearly all actives have a fitted effect of over 60% in size; for max response: % is set by controls: 0 for no effect and ±100 for the full control effect
Procedure, shortened: (§1)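 Cytotoxicity was measured as CellTiter-Glo ATP luminescence, read after 10 min at room temperature. Compound treatment of the cells lasted 48 or 72 hr at 37 degrees Celsius in a qHTS format.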

HEK293 = experiment: as above; settings: Five cell lines viability, CellTiter-Glo ATP luminescence, 48-72 h; max response: stronger effect = lower value
Procedure, shortened: as §1

HaCat [1] = experiment: as above; settings: Five cell lines viability, CellTiter-Glo ATP luminescence, 48-72 h; max response: stronger effect = lower value
Procedure, shortened: as §1

KB-3-1 = experiment: as above; settings: Five cell lines viability, CellTiter-Glo ATP luminescence, 48-72 h; max response: stronger effect = lower value
Procedure, shortened: as §1

NIH3T3 = experiment: as above; settings: Five cell lines viability, CellTiter-Glo ATP luminescence, 48-72 h; max response: stronger effect = lower value
Procedure, shortened: as §1

HACAT [2] = experiment: qHTS assay to identify novel small-molecules to repurpose for Merkel cell carcinoma treatment (AID 1296009); settings: MCC and control cell lines, CellTiter-Glo viability, 72 h; at 44.8 µM (top of the series) unless noted; note: nearly all actives have a fitted effect of over 60% in size
Procedure, shortened: (§2)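 Cell viability measured by CellTiter-Glo following 72 hr compound treatment at 37 degree celsius, with NPC and MIPE libraries tested in 8- and 11-point concentration series.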

HEK293T = experiment: as above; settings: MCC and control cell lines, CellTiter-Glo viability, 72 h; series mostly up to 44.8 µM
Procedure, shortened: as §2

C33A = experiment: Primary qHTS to identify gynecologic anti-cancer compounds using libraries of approved drugs and bioactive compounds (AID 1345084); settings: Gynecologic cancer cell panel viability, ATPlite luminescence, 48 h; series mostly up to 57.5 µM; note: % is set by controls: 0 for no effect and ±100 for the full control effect; nearly all actives have a fitted effect of over 55% in size
Procedure, shortened: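 Five-concentration response, 48 h; readout is ATP-driven luciferase luminescence.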

O=C(COc1ccc(Cl)cc1)NC1CCC(NC(=O)COc2ccc(Cl)cc2)CC1 (stereo not drawn)
inactive: max response (CRL-7250) 2.66% | outcome (HEK293) | outcome (HaCat [1]) | max response (KB-3-1) -4.12% | max response (NIH3T3) -4.22% | outcome (HACAT [2]) | Potency (HEK293T) | Potency (C33A)

Cc1nnc(C(C)C)n1C1CC2CCC(C1)N2CCC(NC(=O)C1CCC(F)(F)CC1)c1ccccc1 (stereo not drawn)
inactive: max response (CRL-7250) -10.9% | outcome (HEK293) | outcome (HaCat [1]) | max response (KB-3-1) 8.02% | max response (NIH3T3) -0.909% | outcome (HACAT [2]) | Potency (HEK293T) | Potency (C33A)

CNC(=O)COC(=O)NCCC1CCN(c2cccc(C)n2)CC1
inactive: max response (CRL-7250) -5.78% | outcome (HEK293) | outcome (HaCat [1]) | max response (KB-3-1) 9.28% | max response (NIH3T3) -5.35% | outcome (HACAT [2]) | Potency (HEK293T) | Potency (C33A)

O=C1C[C@@H](c2ccc(O)cc2)Oc2cc(O)ccc21
inactive: max response (CRL-7250) -9.15% | outcome (HEK293) | outcome (HaCat [1]) | max response (KB-3-1) 3.42% | max response (NIH3T3) 1.22% | outcome (HACAT [2]) | Potency (HEK293T) | Potency (C33A)

CC12CCC3C(C)(C)C(O)CCC3(C)C1Cc1c(oc(C(=O)O)cc1=O)O2 (stereo not drawn)
inactive: outcome (CRL-7250) | outcome (HEK293) | outcome (HaCat [1]) | outcome (KB-3-1) | max response (NIH3T3) 1.94% | outcome (HACAT [2]) | Potency (HEK293T) | Potency (C33A)

OC[C@H]1O[C@@H](Oc2ccc3c(c2)OC[C@H]2c4cc5c(cc4O[C@@H]32)OCO5)[C@H](O)[C@@H](O)[C@@H]1O
inactive: max response (CRL-7250) -1.83% | outcome (HEK293) | outcome (HaCat [1]) | outcome (KB-3-1) | max response (NIH3T3) 0.631% | outcome (HACAT [2]) inactive [at 17.4 µM] | Potency (HEK293T) | Potency (C33A)

CC(C)[C@H]1CCC(CO)=C[C@@H]1/C=C(\CO)C(=O)O
inactive: max response (CRL-7250) -1.21% | outcome (HEK293) | outcome (HaCat [1]) | max response (KB-3-1) 7.99% | max response (NIH3T3) -1.04% | outcome (HACAT [2]) | Potency (HEK293T) | Potency (C33A)

COc1cc(C(O)C(CO)Oc2ccc(CCCO[C@@H]3O[C@@H](C)[C@H](O)[C@@H](O)[C@H]3O)cc2OC)ccc1O (stereo partly drawn)
inactive: outcome (CRL-7250) | outcome (HEK293) | outcome (HaCat [1]) | outcome (KB-3-1) | max response (NIH3T3) -2.23% | outcome (HACAT [2]) inactive [at 17.4 µM] | Potency (HEK293T) | Potency (C33A)

C=C(C)[C@H]1C[C@@H](O)C(=C)CC[C@@H](O)C(=C)[C@@H](O)C1
inactive: max response (CRL-7250) -0.626% | outcome (HEK293) | outcome (HaCat [1]) | outcome (KB-3-1) | max response (NIH3T3) -1.51% | outcome (HACAT [2]) | Potency (HEK293T) | Potency (C33A)

Cc1nn(C)c(COc2ccc(N3CCN(S(=O)(=O)N(C)C)CC3)cc2)c1-c1cccc2c(CCCOc3cccc4ccccc34)c(C(=O)O)n(CCN3CCOCC3)c12
inactive: max response (CRL-7250) -5.39% and -9.48% | outcome (HEK293) | outcome (HaCat [1]) | max response (KB-3-1) 3.5% | max response (NIH3T3) -0.0408% | outcome (HACAT [2]) | Potency (HEK293T) | Potency (C33A)

O=C(/C=C/c1ccc(O)cc1)OCC1=CC2OC(=O)C3=CO[C@@H](O[C@@H]4O[C@H](CO)[C@@H](O)[C@H](O)[C@H]4O)[C@H]1[C@@H]32 (stereo partly drawn)
inactive: max response (CRL-7250) -2.07% | outcome (HEK293) | outcome (HaCat [1]) | outcome (KB-3-1) | max response (NIH3T3) -2.28% | outcome (HACAT [2]) inactive [at 17.4 µM] | Potency (HEK293T) | Potency (C33A)

CC1CC(O)CC(C)(C)C1(O)CCO (stereo not drawn)
inactive: max response (CRL-7250) -5.35% | outcome (HEK293) | outcome (HaCat [1]) | outcome (KB-3-1) | max response (NIH3T3) 0.3% | outcome (HACAT [2]) inactive [at 92 µM] | Potency (HEK293T) | Potency (C33A)

C[C@]1(O)CC[C@@H]2C(C(=O)O)=CO[C@@H](O[C@@H]3O[C@H](COC(=O)c4ccc(O)cc4)[C@@H](O)[C@H](O)[C@H]3O)[C@@H]21
inactive: max response (CRL-7250) 2.99% | outcome (HEK293) | outcome (HaCat [1]) | max response (KB-3-1) 9.39% | max response (NIH3T3) 2.95% | outcome (HACAT [2]) inactive [at 17.4 µM] | Potency (HEK293T) | Potency (C33A)

CN1CC[C@@H](NC(=O)Nc2ccc(C#N)cc2)C[C@@H]1c1nc2ccccc2[nH]1
inactive: max response (CRL-7250) -0.913% | outcome (HEK293) | outcome (HaCat [1]) | max response (KB-3-1) -8.77% | max response (NIH3T3) 4.24% | outcome (HACAT [2]) | Potency (HEK293T) | Potency (C33A)

CCOC(=O)[C@H](CCc1ccccc1)CC1(C(=O)N[C@H]2CCc3ccccc3N(CC(=O)O)C2=O)CCCC1
inactive: max response (CRL-7250) -3.46% | outcome (HEK293) | outcome (HaCat [1]) | max response (KB-3-1) -2.38% | max response (NIH3T3) 3.76% | outcome (HACAT [2]) | Potency (HEK293T) | Potency (C33A)

C[C@H]1[C@H](C)CC[C@]2(C(=O)O)CC[C@]3(C)C(=CC[C@@H]4[C@@]5(C)C[C@@H](O)[C@H](O)[C@@](C)(CO)[C@@H]5CC[C@]43C)[C@H]12
inactive: max response (CRL-7250) 0.188% | outcome (HEK293) | outcome (HaCat [1]) | outcome (KB-3-1) | max response (NIH3T3) 4.85% | outcome (HACAT [2]) | Potency (HEK293T) | Potency (C33A)
